# Among all 69,000 compounds or so, about 1,000 (1.4%) showed an effect of 50% or more. The sample holds strong results, similar compounds and a random draw of the others, so the mix is not that of the screen.
# Test system: Leishmania donovani
# Assay: Leishmania intramacrophage assay
# Format: functional, organism-based
# Design: scale not given: in the data most compounds retested in dose-response had high values
smiles,measurement,setting,value
CN(C(=O)c1cccc2[nH]ncc12)C1CCN(c2ccccn2)CC1,Percent Effect,"30 µM, 30.03 µM",-37.63%
COc1cc(CNCc2ccnc(N3CCOCC3)c2)cc(Cl)c1OC,Percent Effect,"30 µM, 30.03 µM",26.59%
COc1c(C)cc(CNCc2ccnc(N3CCOCC3)c2)cc1C.Cl,Percent Effect,30 µM,54.99%
COc1cc(CNCc2ccnc(N3CCOCC3)c2)cc(OC)c1,Percent Effect,30 µM,28.31%
O=C(CCc1ccco1)Nc1ncn(CC(=O)N2CCCCCC2)n1,Percent Effect,"30.3 µM, […]",4.673%
Cn1ncc2c(N[C@H]3CC[C@@H](N)CC3)nc(C(C)(C)C)nc21,Percent Effect,"30.3 µM, […]",100.6%
Cn1ncc2c(N[C@H]3CCCC[C@@H]3O)nc(C(C)(C)C)nc21,Percent Effect,"30.3 µM, […]",44.26%
Cn1ncc2c(NC3CCCN(C(=O)C4CC4)C3)nc(C(C)(C)C)nc21 (configuration not stated),Percent Effect,"30.3 µM, […]",-38.63%
CSCC[C@@H]1CN2CCC[C@H]2CN1Cc1cn(C)nc1C,Percent Effect,"30.3 µM, […]",-2.658%
CC1CCCCN1C(=O)COCc1nc(-c2ccncc2)no1 (configuration not stated),Percent Effect,"30.3 µM, […]",55.9%
O=C(COCc1nc(-c2ccncc2)no1)N1CCCC1,Percent Effect,"30 µM, 30.03 µM",18.4%
O=C(COCc1nc(-c2ccncc2)no1)N1CCCCC1,Percent Effect,"30.3 µM, […]",-11.93%
O=C(Nc1cccc(F)c1)C1CCN(Cc2noc(C3CC3)n2)CC1,Percent Effect,"30.3 µM, […]",33.46%
CN(Cc1ccc(C(=O)O)cc1)C(=O)c1sccc1OC(F)F,Percent Effect,"30.3 µM, […]",18.71%
CCC1(CO)CCCN(C(=O)c2cc(COc3ccccc3F)[nH]n2)C1 (configuration not stated),Percent Effect,"30.3 µM, […]",-9.881%
CCC1(CO)CCCN(C(=O)c2cc(COc3cccc(F)c3)[nH]n2)C1 (configuration not stated),Percent Effect,"30.3 µM, […]",65.29%
CCC1(CO)CCN(C(=O)c2cc(COc3ccccc3F)[nH]n2)CC1,Percent Effect,"30.3 µM, […]",-10.91%
Cc1cccc(CN2CCn3c(COc4ncccn4)nnc3C2)n1,Percent Effect,"30.3 µM, […]",26.49%
COCCn1cc(CCC(=O)Nc2c(C)nn(C)c2C)c2ccccc21,Percent Effect,"30.3 µM, […]",-5.699%
CC(C)c1nc(CN(C)C2CCN(CCc3ccncc3)C2)no1 (configuration not stated),Percent Effect,30 µM,35.17%
CC(C)c1nc(CN(C)C(=O)C(O)c2ccc(Cl)cc2)cs1 (configuration not stated),Percent Effect,"30.3 µM, […]",-6.394%
CC(C)C[C@@H](N)C(=O)N(C)Cc1csc(C(C)C)n1,Percent Effect,"30.3 µM, […]",18.19%
CC(C)c1nc(CN(C)C(=O)[C@H](N)Cc2ccc(Cl)cc2)cs1,Percent Effect,"30.3 µM, […]",64.25%
CN1CCN(C(=O)CC2CCN(CCc3ccccn3)CC2)CC1,Percent Effect,"30 µM, 30.03 µM",28.67%
COC[C@@H]1CCCN1C(=O)c1cc(-c2cccc(OC)c2)n[nH]1,Percent Effect,"30.3 µM, […]",15.97%
O=C(CCCn1cnc2ccccc2c1=O)Nc1nc[nH]n1,Percent Effect,"30.3 µM, […]",-11.87%
CC(C)c1ccc(S(=O)(=O)N2CSCC2C(=O)NCC(F)(F)F)cc1 (configuration not stated),Percent Effect,30 µM,31.97%
CC(C)CCCNC(=O)Nc1ccc(C(N)=O)c(Cl)c1,Percent Effect,30 µM,-4.358%
O=C(CC1CC1)N1CCC2(CC1)CN(c1ncccn1)CCO2,Percent Effect,"30 µM, 30.03 µM",2.315%
O=C(Cc1ccccn1)N1CCC2(CC1)CN(c1ncccn1)CCO2.O=C(O)C(F)(F)F.O=C(O)C(F)(F)F,Percent Effect,"30.3 µM, […]",12.21%
O=C(Cc1ccncc1)N1CCC2(CC1)CC(c1ccccc1)CO2.O=C(O)C(F)(F)F (configuration not stated),Percent Effect,"30.3 µM, […]",68.9%
Cn1cc(C2COC3(CCN(C(=O)Cc4ccccc4)CC3)C2)cn1 (configuration not stated),Percent Effect,"30.3 µM, […]",7.925%
O=C(Cc1ccccc1)N1CCC2(CC1)CN(c1ncccn1)CCO2,Percent Effect,"30.3 µM, […]",60.82%
CC1COC2(CCN(C(=O)Cc3ccncc3)CC2)C1.O=C(O)C(F)(F)F (configuration not stated),Percent Effect,"30.3 µM, […]",9.251%
OCC1(NCc2cnc(-c3ccccn3)s2)CCOCC1,Percent Effect,"30.3 µM, […]",-4.185%
CNC(=O)NCC(=O)N(C)C(c1ccc(Cl)cc1)c1cccnc1 (configuration not stated),Percent Effect,"30.3 µM, […]",-0.8032%
CN(Cc1cncnc1)[C@H]1CN(C(=O)c2ccc[nH]2)[C@@H]2CCCO[C@@H]21,Percent Effect,"30.3 µM, […]",13.74%
CCCc1n[nH]c(C2CN(C(=O)CCCn3ccnc3C)CCO2)n1 (configuration not stated),Percent Effect,"30.3 µM, […]",52.76%
CCCc1n[nH]c(C2CN(C(=O)CCCn3ccnc3)CCO2)n1 (configuration not stated),Percent Effect,"30.3 µM, […]",48.09%
CCCc1n[nH]c(C2CN(C(=O)CCCn3cccn3)CCO2)n1 (configuration not stated),Percent Effect,"30 µM, 30.03 µM",8.129%
CCCC(=O)NCC(=O)Nc1cc(F)ccc1SCC(F)F,Percent Effect,"30.3 µM, […]",-46.76%
CN(C)C(=O)CN1C[C@@H]2CC[C@H](C1)N(C(=O)CCCn1cncn1)C2,Percent Effect,"30.3 µM, […]",3.091%
CC(C)(C)n1nnnc1CN(Cc1ccccc1)Cc1ccc(Cl)cc1,Percent Effect,"30.3 µM, […]",73.63%
CC(C)(C)n1nnnc1CN(Cc1ccccc1)Cc1ccccc1Cl,Percent Effect,"30.3 µM, […]",-43.37%
CC(C)(C)n1nnnc1CN(CCc1ccccc1)Cc1ccccc1,Percent Effect,"30.3 µM, […]",46.18%
CCC(CNC(=O)c1ccccc1OC)N1CCc2ccccc2C1 (configuration not stated),Percent Effect,"30.3 µM, […]",6.323%
CC(C)OCCCNC(=O)CS(=O)(=O)Cc1ccc(Cl)cc1,Percent Effect,30 µM,-19.7%
COC(=O)N1CCCN(Cn2nc(C)c(Br)c2C)CC1,Percent Effect,"30.3 µM, […]",-25.9%
CCC(=O)N1CCCN(Cn2nc(C)c(Br)c2C)CC1,Percent Effect,"30.3 µM, […]",-2.566%
COCC(=O)N1CCN(Cn2nc(C)c(Br)c2C)CC1,Percent Effect,"30.3 µM, […]",52.22%
Cc1ccn(Cc2nc(C(C)OCC(C)C)no2)c(=O)c1 (configuration not stated),Percent Effect,"30.3 µM, […]",4.888%
Cc1[nH]ccc1C(=O)N1CCC2(CC1)c1nc[nH]c1CCN2CC(C)C,Percent Effect,"30.3 µM, […]",14.63%

# — ChEMBL document CHEMBL3988442, “University of Dundee, Small-Polar-MMV Screening Library” (2021)
